Results reported in the supplement of paper PMC3334620.
In all, about 33,000 sequences were measured (“E-score (-0.5 to 0.5)”: median about -0.015, highest 2% from about 0.3 on). The full list was thinned out, with the highest values kept by preference.

biological target: T1, Abf1 (UniProt P14164); assay: PBM E-score (8-mer binding enrichment) (E-score (-0.5 to 0.5)); higher = stronger / more preferred TF binding; settings: protein concentration: 200 nM; construct: GST-full length
T1 sequence: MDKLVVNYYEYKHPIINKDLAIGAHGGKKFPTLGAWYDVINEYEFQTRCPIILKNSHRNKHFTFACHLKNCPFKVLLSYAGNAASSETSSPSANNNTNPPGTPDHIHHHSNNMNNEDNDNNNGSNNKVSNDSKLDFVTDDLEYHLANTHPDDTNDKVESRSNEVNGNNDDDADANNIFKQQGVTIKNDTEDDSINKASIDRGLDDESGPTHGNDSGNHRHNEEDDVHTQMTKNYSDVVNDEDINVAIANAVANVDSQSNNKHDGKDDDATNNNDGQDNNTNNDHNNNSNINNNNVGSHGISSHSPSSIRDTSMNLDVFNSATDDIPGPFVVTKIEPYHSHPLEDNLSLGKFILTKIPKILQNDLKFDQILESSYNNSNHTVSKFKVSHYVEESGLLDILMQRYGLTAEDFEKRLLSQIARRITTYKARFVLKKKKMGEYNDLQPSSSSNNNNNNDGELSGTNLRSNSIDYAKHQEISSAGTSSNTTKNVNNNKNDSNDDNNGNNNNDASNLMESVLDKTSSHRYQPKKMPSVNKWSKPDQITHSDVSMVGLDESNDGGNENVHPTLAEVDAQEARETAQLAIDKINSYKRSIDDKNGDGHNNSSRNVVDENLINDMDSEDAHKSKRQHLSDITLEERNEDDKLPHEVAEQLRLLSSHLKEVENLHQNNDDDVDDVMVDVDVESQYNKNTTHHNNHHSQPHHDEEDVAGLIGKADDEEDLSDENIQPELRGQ
Outline: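 Detection of bound protein used fluorescent anti-GST, with scans normalised by masliner. The proteins were GST-tagged yeast transcription factors applied at about 100-200 nM to universal all-10-mer Agilent arrays made double-stranded by primer extension. Each ungapped eight-base word, pooled with its reverse complement, was scored with an E-score from the Universal PBM Analysis Suite.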

Sequence | PBM E-score
CCTGGAAC | -0.0203
GATGGGAC | -0.154
AGGTTATC | 0.0463
AAGATAAC | 0.171
CACGAAGA | 0.316
CGTACACC | -0.0081
ATTTATCC | 0.317
ACCTCATA | 0.195
AGCGTACA | -0.121
CAGCAGGA | -0.0545
GATCACTA | 0.389
CCACTCTC | -0.22
ATCACTTG | 0.355
TCGCGGAA | 0.0001
AACACTGC | -0.155
ATGAGTCA | 0.0874
GTCGTATA | 0.402
GAGGTCGC | 0.0116
ATTGATCA | 0.267
ATGGGTTC | -0.0947
CGATGATC | 0.287
CGCGTACG | 0.271
AACAGCCC | -0.373
GACACGGA | 0.167
CCCTCGTA | 0.126

Sequence | PBM E-score
ATCATTTC | 0.312
CGCTGTCC | 0.108
ACACGAAG | 0.269
CCACGAAC | 0.338
ATATCGTA | 0.203
ATATATCC | 0.171
GAATATCC | 0.0475
AATTGAAA | 0.116
ACGGTATC | 0.182
CTGGCGGA | -0.122
ATCGTTTG | 0.298
AGGTTAAG | -0.128
CCGATATC | 0.21
GGTACGGA | 0.13
AGTCATGA | 0.149
AAACGAAA | 0.159
CGGGCGCC | -0.053
TGGGACAA | 0.0227
CTACGGAA | 0.139
CAGTCCAA | -0.177
AGGCCTTG | -0.302
GATCGACA | 0.013
AACGGCGA | 0.327
ACCTGCGT | -0.045
AATTCGTC | 0.315

Sequence | PBM E-score
AGGGTGAT | 0.335
CTGATATC | 0.0641
CCGATATA | 0.0343
ATCCGGGC | -0.197
GTCGTTTA | 0.298
GATCGCCC | 0.0433
CCATACGA | 0.283
CGATGACA | 0.319
AAAGCCTT | -0.219
AACGTCAT | 0.217
AGTACGGA | 0.118
GCATGATA | 0.268
AACACTTG | -0.0627
TAATATCA | 0.344
GATGATGC | 0.152
ACATCACT | 0.415
ACGATAGG | 0.233
ACTAGAAA | -0.0186
AACACAAC | -0.029
TTGATAAA | 0.23
AGGTGACC | 0.14
ACAGCTCT | -0.248
GCCGTGCA | 0.223
CCTCCGCC | -0.059
GTGACACA | 0.343

Sequence | PBM E-score
CTTTATCC | -0.0621
AAGATCGT | 0.332
AATAGTGA | 0.358
GAAATTCA | 0.0636
TAGTTCAA | -0.0129
CGTACGCA | 0.217
ATCTACGG | 0.344
CTTAGCGC | 0.117
GAGCCCCC | -0.283
AATTTGCC | -0.136
GATTATCC | 0.152
AATGATCG | 0.232
ACGGACGG | 0.077
CGAGTGAC | 0.358
CCGTGACA | 0.363
CTGACAAA | 0.0266
GTGATGCA | 0.185
ATATCATA | 0.33
GCACGTCA | 0.0421
CGGTCGCC | -0.00137
CTAAATCC | 0.0568
CTGCACGA | 0.303
CAGTAATA | 0.304
GCCATCAC | -0.121
CGTCGTAC | 0.399

Sequence | PBM E-score
GATGGGCC | -0.28
CCCTACCA | 0.0127
ATCACGAC | 0.363
CGTACCAG | 0.0671
AATACGAT | 0.276
ACCGGACG | -0.0917
AGTGACTC | 0.149
CTTGATCA | 0.183
ATAATCAA | 0.0595
AGTCACTG | 0.0546
CGCTCTAA | 0.108
AATACTAA | 0.0807
CAATATTG | 0.0635
CTAGCTGC | -0.114
ATTGATAA | 0.27
ACGAAAAC | 0.316
CAAATGAC | 0.144
AATACGGG | 0.202
CTATCAAA | 0.121
GTGACAAA | 0.412
GCTTACGA | -0.071
ATCGTCAA | 0.342
TCTGATAA | 0.134
GCGCCGTA | 0.291
AGTGCGAA | -0.196

Sequence | PBM E-score
AATATCGT | 0.398
GCCGTCAC | 0.0578
AAAAGGCT | -0.0975
GCATATCC | 0.179
GCTATCAC | 0.211
TGTACCAA | 0.0776
ATGTCATA | 0.176
TAACGAAA | 0.243
GATGGGCA | -0.0389
ATCACGAA | 0.256
ACGCACGT | 0.105
CGACCCTC | -0.152
AATTCTGT | -0.144
ATATACGA | 0.324
GAATGACA | 0.311
AGACGTTG | 0.109
AGTATGAC | 0.186
CCTCACTC | 0.0309
ACGAACAA | 0.331
AGCGTTTG | -0.116
CGGTCAAC | 0.0203
GATAATAA | 0.24
TCACGCCA | 0.113
AGGGAGGA | -0.187
AAAATGAT | 0.387

Sequence | PBM E-score
ATGTACGG | 0.241
CTATACGC | -0.0573
AAAGCTAG | -0.236
AGTGACCG | 0.125
CACGGGTC | -0.0483
ATAAGGCA | 0.14
CTGACGAC | 0.228
ATATACGC | 0.146
ACTGAAAT | -0.0641
CTTACGTA | 0.212
ACCGATAT | 0.0499
AAATCACA | 0.0176
ACCGTACG | 0.34
CGTGTCAG | 0.27
CTGCACGC | -0.24
ATAATGAC | 0.258
GTGACAAC | 0.375
ATGACAGA | 0.128
CTACGACA | 0.263
CAAAGTGA | 0.28
AGTATTGA | 0.0838
ACTTATCC | 0.11
AGTTACGG | 0.0796
